CtBP-E1A blk – qHTS Assay for Inhibitors of the CtBP/E1A Interaction | AlphaScreen GST-E1A/His-CtBP binding, 1536-well; active compounds read low | activity change, % (no concentration beside the values) | 340,000 compounds, 0.49% hits | AID 651724, 2012; in the data active = activity change below about -65%; inconclusive = mostly about -30% to -63%; note: % is set by controls: 0 for no effect and ±100 for the full control effect
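In 5 uL wells, 23 nL compound meets equimolar GST-E1A and His-CtBP (5X stock 125 nM each) for 2 h, 37 °C. Beads (5X, 50 ug/mL) then 1 h, 37 °C, dark.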
BAZ2B block – qHTS Assay for Inhibitors of BAZ2B. AlphaScreen BAZ2B-H3K14Ac peptide displacement. Potency, µM (highest dose often 114 µM), inactives show at the highest dose activity change, negative = inhibition, usual class: inhibitors. 360,000 compounds, 4.4% hits. AID 504333, 2011; note: potency is the fitted concentration of half-maximal effect; % is set by controls: 0 for no effect and ±100 for the full control effect; nearly all actives have a fitted effect of over 60% in size
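Inhibition is scored as reduced AlphaScreen emission. The BAZ2B/b-H3(5-23)K14Ac complex (50 nM each) in PBS pH 7.4, 0.01% Tween-20 meets compound (up to 110 uM) for 30 min at RT before bead addition.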
TDP1 inh – qHTS Assay for Inhibitors of Tyrosyl-DNA Phosphodiesterase (TDP1). Tyrosyl-DNA phosphodiesterase 1 (Homo sapiens), Q9NUW8. recombinant TDP1, AlphaScreen DNA substrate cleavage. AID 485290, 2010. Potency, µM (series often up to 130 µM), for inactives: at the top dose activity change, negative = inhibition, hits mostly inhibitors. 350,000 compounds, 0.28% hits; note: potency is the fitted concentration of half-maximal effect; % is set by controls: 0 for no effect and ±100 for the full control effect; nearly all actives have a fitted effect of over 40% in size
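Signal: AlphaScreen proximity between streptavidin donor and anti-FITC acceptor beads on intact substrate. Reaction: Tdp1 1 nM, substrate 15 nM final, 5 min RT after 15 min compound preincubation.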
Six1-Eya2 inh – qHTS Assay for Inhibitors of the Six1/Eya2 Interaction; AlphaScreen GST-Six1/His-Eya2 binding, biochemical; active compounds read low; 360,000 compounds, 0.56% hits; activity change, % (concentration not given with the values); Homeobox protein SIX1 (Homo sapiens) + Protein phosphatase EYA2 (Homo sapiens), …; in the data active = activity change below about -65%; inconclusive = mostly about -30% to -63%; note: % is set by controls: 0 for no effect and ±100 for the full control effect
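GST-Six1 + His-Eya2 (5X stock: 250/500 nM); Tris pH 8.0, 300 mM NaCl, 0.05% BSA, 0.02% Tween 20; GSH donor/Ni acceptor beads; 1 h 37 °C dark; AlphaScreen readout.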
JMJD2A Tudor – qHTS Assay for Inhibitors of JMJD2A-Tudor Domain; Lysine-specific demethylase 4A (Homo sapiens), O75164; AlphaScreen JMJD2A-Tudor / H3K4me3 peptide binding; Potency, µM (highest dose often 114 µM), inactives show top-dose activity change, negative = inhibition, usual class: inhibitors; 390,000 compounds, 4.4% hits; AID 504339, 2011; note: potency is the fitted concentration of half-maximal effect; % is set by controls: 0 for no effect and ±100 for the full control effect; nearly all actives have a fitted effect of over 50% in size
HP1b binding inh – HTS for Inhibitors of HP1-beta Chromodomain Interactions with Methylated Histone Tails; Chromobox protein homolog 1 (Homo sapiens), P83916; AlphaScreen HP1-beta / biotin-H3K9me3 peptide binding; Potency, µM (highest dose often 114 µM), for the others: at the top dose activity change, negative = inhibition, usual class: inhibitors; 390,000 compounds, 0.56% hits; AID 540317, 2011; note: potency is the fitted concentration of half-maximal effect; nearly all actives have a fitted effect of over 70% in size
Target sequence (P83916 whole entry, looked up): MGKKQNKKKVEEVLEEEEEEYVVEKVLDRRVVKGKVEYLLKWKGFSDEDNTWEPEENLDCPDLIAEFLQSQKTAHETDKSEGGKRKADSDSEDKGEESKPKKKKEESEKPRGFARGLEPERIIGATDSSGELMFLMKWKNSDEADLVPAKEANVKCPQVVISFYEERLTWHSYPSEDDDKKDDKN
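AlphaScreen: HP1-beta (50 nM) preformed 30 min with biotin-H3(1-18)K9me3 peptide (50 nM) in PBS pH 7.4, 0.01% Tween-20. Compound added for 30 min at RT, then streptavidin donor/nickel chelate acceptor beads (10 ug/mL) for 30 min.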
Starred values were filed as active, the others as inactive; ? = inconclusive; . = no result shown; [ ] = remark or other dose. Sampled rows, rich in hits. Any-hit rate of the full collection: about 5.3%. Unless noted, calls come from the whole dose curve; as a rule, active = well fitted inhibition curve with a large enough effect; inconclusive = small, poorly fitted or top-dose-only effect; inactive = no such curve, though single readings can be large or run the other way.

SMILES	CtBP-E1A blk	BAZ2B block	TDP1 inh	Six1-Eya2 inh	JMJD2A Tudor	HP1b binding inh
Cc1cnc(C(=O)OCc2nc3ccsc3c(=O)[nH]2)cn1	-29	50µM*	14µM*	-17	56µM*	-25%
COCCNc1nc(C)nc2c1nc(-c1ccccc1)n2C1CCN(Cc2ccccc2)C1 (stereo unspecified)	.	.	7%	.	.	.
CCN(CC(=O)Nc1c(F)cccc1F)C(=O)CCc1nc2sc3c(c2c(=O)[nH]1)CCCC3	-4	50µM*	-2%	-17	?	-12%
CCCN(CCC)CCNC(=O)C1CCN(c2nc3ccc(CC)cc3s2)CC1	.	-7%	3%	.	-17%	6%
CCC(C(=O)Nc1ccccc1)n1nc(-c2cc(C)ccc2C)ccc1=O (stereo unspecified)	.	-14%	5%	.	-22%	13%
CCCCn1c(-c2csc(C(C)C)c2)n[nH]c1=S	-6	-8%	5%	10	79µM*	?
c1n[nH]c(NC2=NCCC2)n1	?	14µM*	-1%	?	45µM*	74%
O=C(Cn1c(/C=C/c2ccccc2)nc2ccccc21)Nc1ccc(F)cc1	4	-3%	-3%	3	50µM*	16%
COc1cc(Cl)c(S(=O)(=O)N2CCCC2)cc1Cl	7	0%	-3%	2	-7%	41%
COc1ccc(CN2CCC(C(N)=O)CC2)cc1OCc1ccccc1	-1	?	4%	4	32µM*	?
CCCOc1ccc(-c2cccc(NS(=O)(=O)c3cccs3)c2)nn1	.	-12%	1%	.	-10%	31%[57 µM]
CCOc1ccc(-c2c(C(=O)N/N=C/C3CC=CCC3)nnn2-c2nonc2N)cc1 (stereo unspecified)	5	79µM*	1%	2	-21%	51%
C=CC[n+]1c(-c2ccc(OC)cc2)csc1NNC(=O)Nc1ccccc1	-4	10µM*	10%	-14	50µM*	-34%
CCc1nnc(NS(=O)(=O)c2ccc(NC(=S)NC(=O)/C=C/c3ccc(C(C)C)cc3)cc2)s1	-8	50µM*	-10%	-5	56µM*	?
CCCCN=Cc1c(C)[nH]n(-c2ccccc2)c1=S	-6	?	9%	-15	?	?
CCC(=O)Nc1nc(C)c(-c2csc(Nc3ccc(C(=O)O)cc3)n2)s1	-13	-16%	.	-21	-24%	21%
Cc1ccccc1NS(=O)(=O)c1nnc(NC(=O)c2ccco2)s1	.	-39%	4%	.	?	?
O=C(Nc1cccc(S(=O)(=O)NC2=NCCC2)c1)c1cc(-c2ccco2)nc2ccccc12	-3	35µM*	.	?	?	?
COc1ccc(-n2nc(C)c3c(C(F)(F)F)cc(-c4cccnc4)nc32)cc1	.	0%	2%	.	14%	50%
COCc1n[nH]c(=S)n1-c1ccccc1	-4	2%	.	-2	40µM*	38%
CN(CC(=O)Nc1n[nH]c(=S)s1)S(=O)(=O)c1cccc2cccnc12	.	?	.	-2	3.5µM*	?
CCn1c(-c2csc3c2CCCC3)n[nH]c1=S	-14	-7%	-4%	-3	10µM*	-22%
CCN(CC)CCCC(C)n1c(-c2ccccc2)nc2c(NCc3ccccc3)nc(C)nc21 (stereo unspecified)	.	.	4%	.	.	.
Cc1ccc(NC(=O)CN2C(=O)COc3ccc(S(=O)(=O)N4CCOCC4)cc32)c(Cl)c1	.	-18%	8%	.	-4%	60%
Cc1ccc(C(=O)O)cc1-c1ccc(/C=C2\SC(=O)N(CC(=O)Nc3ccccc3)C2=O)o1	-1	22µM*	40µM*	1	35µM*	?
SMILES	CtBP-E1A blk	BAZ2B block	TDP1 inh	Six1-Eya2 inh	JMJD2A Tudor	HP1b binding inh
CC1=CC(=O)C(C(C)C)=C/C1=N/OS(=O)(=O)c1ccccc1	.	14µM*	.	?	45µM*	?
Cc1cccc(C(=O)Nc2cccc(C(=O)OCc3cc(=O)n4c5c(sc4n3)CCCC5)c2)c1	.	-11%	4%	.	-9%	36%
O=C(Nc1ccc(-n2nncc2-c2ccco2)cc1)c1cccc(F)c1	-13	?	3%	-20	-35%	-22%
NCCC[C@@H](CC(=O)N[C@@H]1CCCC[C@H]1C(=O)N[C@H](CC(=O)N[C@@H](CCC(=O)O)CC(=O)O)Cc1c[nH]c2ccccc12)NC(=O)C[C@H](Cc1ccccc1)NC(=O)[C@@H]1CNCC[C@H]1N	.	.	4%	.	.	.
C/C(=N\NC(=O)c1c(C)nc2ccccn12)c1ccc(O)cc1O	-5	1.8µM*	3%	-10	-32%	34%
CC(C)[C@H](NC(=O)OC(C)(C)C)[C@@H](O)CC(=O)OC(C)(C)C	.	.	7%[21 µM]	.	.	.
CSCC[C@H](NC(=O)[C@@H]1CCCN1C(=O)CNC(=O)[C@H](CCCCN)NC(=O)[C@H](Cc1cnc[nH]1)NC(=O)[C@H](CO)NC(=O)[C@H](CC(C)C)NC(=O)[C@H](CCCNC(=N)N)NC(=O)[C@@H]1CCCN1C(=O)[C@H](CCCNC(=N)N)NC(=O)[C@H](CCC(N)=O)NC(=O)[C@H](CCCNC(=N)N)NC(=O)[C@H](CCCNC(=N)N)NC(=O)[C@H](Cc1ccccc1)NC(=O)[C@@H](N)CCCCN)C(=O)N1CCC[C@H]1C(=O)N[C@@H](Cc1ccccc1)C(=O)O	.	.	13%	.	.	.
O=C(NCCCN1CCCC1=O)c1c(O)nc2sccn2c1=O	-18	-34%	1%	-2	35µM*	10%
Cn1nnnc1Sc1ncnc2scc(-c3cccc(N)c3)c12	.	.	.	.	-32%	.
COc1ccccc1N(CC(=O)NCCSc1ccccc1)S(=O)(=O)c1ccc(C)cc1	.	2%	.	.	-23%	12%
COc1c(C)cc(S(=O)(=O)NCCc2c(C)[nH]c3ccccc23)c(C)c1C	.	40µM*	12%	.	?	-19%
COc1ccc(N=C2NC(=O)/C(=C/c3ccco3)S2)cc1	.	40µM*	1%	-3	-29%	26%
COc1ccc(-c2cc(-c3ccc(Cl)cc3)c(C#N)c(SCC(=O)O)n2)cc1	2	?	.	-2	79µM*	?
O=C(NC1CCN(Cc2ccccc2)CC1)c1ccccc1OCc1ccccc1	.	-17%	.	-12	-14%	19%
COc1cccc(C(=O)NC2CCN(CC(=O)NCc3ccccc3OC)CC2)c1	-1	-4%	0%	2	-18%	15%
COc1ccc(C2=NN(c3nc(C(=O)O)cs3)C(O)(C(F)(F)F)C2)c(OC)c1 (stereo unspecified)	2	50µM*	-5%	-6	1%	73%
CC(=O)N1CCc2cc(CNS(=O)(=O)c3ccc(Cl)s3)ccc21	.	0%	5%	.	-1%	30%[57 µM]
Cc1n[nH]c(=S)n(NC(=O)/C=C/C(=O)Nn2c(=S)[nH]nc(C)c2=O)c1=O	?	25µM*	?	-88*	13µM*	?
CC1C(=O)NN=C1c1ccc([N+](=O)[O-])cc1 (stereo unspecified)	-8	.	.	-3	-16%	17%
